The list is not random: actives were taken first. Their share in the collection is about 4%.
TRHR enhancer-1: allosteric enhancers of human TRH receptor | TRHR cells, fluo-8 calcium fluorescence, EC20 TRH enhancement | enhancement, % at 2 µM | hit rate 0.66% among 360,000 | AID 493056; in the data active means enhancement above about 30%
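TRHR-expressing cells loaded with fluo-8 calcium dye were read kinetically (ex 480/em 530) during compound addition, then stimulated with an EC20 of TRH (10 nM final). Enhancement of the Gq-mediated intracellular calcium response was scored.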
D1 potentiator: potentiators of human D1 dopamine receptor; HEK293 TREx D1 cells, calcium flux, dopamine EC20 potentiation; hit rate 0.036% among 360,000; potentiation, % at 10 µM; in the data active means potentiation above about 30%
Target sequence (P21728 whole entry, looked up): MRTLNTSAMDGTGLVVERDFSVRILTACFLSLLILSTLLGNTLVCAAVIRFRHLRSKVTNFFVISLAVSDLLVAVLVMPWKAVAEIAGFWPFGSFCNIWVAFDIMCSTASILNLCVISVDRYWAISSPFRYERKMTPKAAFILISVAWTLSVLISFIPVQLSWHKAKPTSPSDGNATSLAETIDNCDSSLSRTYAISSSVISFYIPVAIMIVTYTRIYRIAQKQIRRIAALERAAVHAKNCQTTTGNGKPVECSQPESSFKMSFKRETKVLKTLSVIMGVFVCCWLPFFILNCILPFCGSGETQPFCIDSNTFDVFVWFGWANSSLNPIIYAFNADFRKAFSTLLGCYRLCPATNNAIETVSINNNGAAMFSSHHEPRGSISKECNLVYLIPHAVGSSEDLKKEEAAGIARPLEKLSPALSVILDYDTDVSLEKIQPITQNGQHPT
TRHR agonist-1: activates the human TRH receptor; AID 493084; P34981; TRHR cells, calcium flux fluo-8, FDSS agonist mode; activation, % at 2 µM; hit rate 0.18% among 360,000; in the data active means activation above about 30%
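TRHR-expressing cells loaded with fluo-8 calcium dye; 23 nL library compound pin-transferred, kinetic FDSS fluorescence (Ex 480/Em 530) recorded about 180 s for agonist-induced calcium release, before a 10 nM TRH EC20 addition for potentiator mode.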
D1 ag: agonists of human D1 dopamine receptor; HEK293 T-REx D1 cells, calcium flux, agonist mode; activation, % at 2 µM; hit rate 1% among 360,000; AID 504660; in the data active means activation above about 30%
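Agonism was scored from calcium flux recorded over 180 s (1 read/s) after pintool compound addition, following a 10-cycle baseline. Cells were inducible force-coupled HEK293 TREx D1, plated overnight at 30 C and loaded with no-wash calcium dye.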
Glioma ERSR ind: ER stress response induction in glioma | U87-MG GRP78 promoter luciferase reporter, 16 h | Potency, µM, most hits filed as activators | hit rate 0.02% among 420,000 | AID 602332; further: series mostly up to about 76 µM; nearly all actives have a fitted effect of over 35% in size
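Stably transfected U87-MG glioma cells carrying a GRP78-based luciferase sensor; 16 h compound incubation. Luminescence end-point read 10 min after Bright-Glo addition at room temperature.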
D1 antagonist: antagonists of human D1 dopamine receptor; HEK293 TREx D1 cells, calcium flux, dopamine EC80; stronger effect = lower value; activity change, negative = inhibition, % at 10 µM; hit rate 3.2% among 360,000; in the data active means activity change below about -30%
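Using tetracycline-induced force-coupled D1 Hek293 cells and a calcium dye, signals were followed for 180 s after compound, then for 180 s after EC80 dopamine, to detect inhibitors.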
TRHR enhancer-2: human TRH receptor allosteric enhancement confirmation; 970 tested, under 10 active; shares compounds with TRHR enhancer-1; TRH receptor cell assay, enhancer confirmation qHTS; activity change, negative = inhibition, % at 46.1 µM; AID 493076;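 further: compound effect scored on response to added TRH at EC20 of 10 nM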
TRHR agonist-2: human TRH receptor agonism confirmation; Potency, µM (series often up to 46.1 µM), usual class: activators; AID 493078; TRHR-expressing cells, agonist activation read-out; hit rate 8% among 970; shares compounds with TRHR enhancer-1; further: nearly all actives have a fitted effect of over 75% in size
A number is an active result; i = inactive; ? = inconclusive; nt = not tested or not shown. Unless noted, the call rests on the fitted dose curve; in most records, active means well fitted curve in the direction sought with a large enough effect; inconclusive means small, poorly fitted or top-dose-only effect, or another doubt; inactive means no such curve, though single readings can be large; an effect the other way counts as inactive or inconclusive.

SMILES | TRHR enhancer-1 | D1 potentiator | TRHR agonist-1 | D1 ag | Glioma ERSR ind | D1 antagonist | TRHR enhancer-2 | TRHR agonist-2
COc1cccc(/C(O)=C/c2nc3ccc(C(=O)NCCc4ccc(Cl)cc4)cc3[nH]c2=O)c1 | i | i | i | i | i | i | nt | nt
O=[N+]([O-])c1cccc(N=Cc2sc3ccccc3c2O)c1 | 43.5 | i | i | i | nt | i | i | i
O=C(Nc1ccc(S(=O)(=O)Nc2nccc(C3Cc4ccccc4C(=O)O3)n2)cc1)c1ccccc1 (configuration not stated) | 42.8 | i | i | i | i | i | i | i
O=C(CN1CCOCC1)Nc1ccc(OCc2ccccc2)cc1 | i | i | i | i | i | i | nt | nt
O=C(O)CCCCNCc1ccccc1 | i | i | i | i | i | i | nt | nt
CN(C)c1ccc(CNC(=O)CCn2c(=O)c3cccn3c3ccc(F)cc32)cc1 | i | i | i | i | i | -30 | nt | nt
CCCS(=O)(=O)N1CCN(S(=O)(=O)c2ccccc2[N+](=O)[O-])CC1 | i | i | i | i | i | i | nt | nt
COc1cccc(NS(=O)(=O)c2ccc3c(c2)N(C(C)=O)CCO3)c1 | 103.9 | i | i | i | i | i | i | i
O=S(=O)(c1ccccc1)N1CCN(Cc2nnc(-c3ccccc3)o2)CC1 | nt | nt | nt | nt | i | nt | nt | nt
Cc1csc(NC(=O)c2nc(-c3ccccc3)n(-c3ccccc3)n2)n1 | i | i | i | i | i | i | nt | nt
O=C(NC(=S)Nc1cccc2c(O)cccc12)c1ccccc1[N+](=O)[O-] | 50 | i | i | i | i | i | i | i
CC(=O)Nc1ccc2c(c1)nc(CCNC(=O)c1ccccc1)n2C | 42 | i | i | i | i | i | i | i
COc1cccc(NC(=O)CN(C)C(=O)/C=C/c2ccc(S(=O)(=O)N3CCCCCC3)cc2)c1 | nt | nt | nt | nt | i | nt | nt | nt
COc1cc(/C=C(\C#N)c2[nH]nc(N)c2C#N)cc(OC)c1O | i | i | 62 | 36 | i | i | i | ?
CCOC(=O)N1CCN(C(=O)C2CCCN(S(=O)(=O)c3ccc(OCC)cc3)C2)CC1 (configuration not stated) | i | i | i | i | i | i | nt | nt
O=C(NCc1ccc2c(c1)OCO2)C(=O)NCC1OCCN1S(=O)(=O)c1ccc(Br)cc1 (configuration not stated) | i | i | i | i | i | i | nt | nt
S=C(NCc1ccco1)Nc1ccc(N2CCOCC2)cc1 | 53 | i | i | i | i | i | i | i
COc1ccc(C2C(C(C)=O)=C(C)N=c3s/c(=C/c4ccc5c(c4)OCO5)c(=O)n32)cc1 (configuration not stated) | i | i | 38 | i | nt | i | i | ?
Cc1ccc(S(=O)(=O)ON2C(=O)c3ccccc3C2=O)c(C)c1 | i | i | i | i | i | i | nt | nt
O=[N+]([O-])c1cccc(Nc2nc(Cl)nc(Cl)n2)c1 | i | i | i | i | i | i | nt | nt
Cn1cccc1/C=C1\CCC/C(=C\c2cccn2C)C1=O | i | i | 53.1 | 138.6 | i | -32.0 | i | 18.4µM
Cc1c(Cc2ccccc2)c(=O)oc2c(O)c(O)ccc12 | 41 | i | i | i | i | i | i | i
CCN(CC)C(=O)c1sc(NC(=O)c2nc3ncccn3n2)c(C(=O)OC)c1C | 32 | i | i | i | i | i | nt | nt
COc1cc(/C=C2\SC(=S)N(Nc3ncc(C(F)(F)F)cc3Cl)C2=O)ccc1O | i | i | 47 | 97 | i | i | i | ?
CCOc1ccc(-c2nnc3ccc(SCC(=O)N4CCCCC4)nn23)cc1 | i | i | i | i | i | i | nt | nt
SMILES | TRHR enhancer-1 | D1 potentiator | TRHR agonist-1 | D1 ag | Glioma ERSR ind | D1 antagonist | TRHR enhancer-2 | TRHR agonist-2
Cn1c(CSCc2ccc(F)cc2)nnc1SCC(=O)N1CCN(c2ccccc2)CC1 | i | i | i | i | i | i | nt | nt
Cc1c(NC(=O)Cn2nc(C(F)(F)F)c3c2CCCC3)c(=O)n(-c2ccccc2)n1C | 58.5 | i | i | i | i | i | i | i
COC(=O)c1ccccc1NC(=O)CCCn1nc([N+](=O)[O-])c(Br)c1C | i | i | i | i | i | i | i | i
CCOc1ccc(-c2csc3ncn(-c4ccc(OC)cc4)c(=O)c23)cc1 | 44 | i | i | i | i | i | i | i
Oc1ccc2ccccc2c1/C=N/Nc1nnc(-c2ncc[nH]2)c2ccccc12 | i | i | 46 | 36 | i | i | ? | 23µM
CCOC(=O)c1c(C)sc(-c2c(-c3cc(C)ccc3C)[nH]c3c2c(=O)[nH]c(=O)n3C)c1O | i | i | i | i | nt | i | nt | nt

Compound activity (PubChem BioAssay)
